Structures can show the parent of a compound that is named as a salt.
Each molecule was assayed on Saccharomyces cerevisiae BY4741 SeMeCo community (assay: z-score of subpopulation abundance vs DMSO median, subpopulation auxotrophic for HU; higher = larger share of this subpopulation than in DMSO controls). Details: 10 µM; 24 h; SM minimal medium; subpopulation (auxotrophy): HU.
Description: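 Fluorescent four-plasmid SeMeCo (self-establishing metabolically cooperating S. cerevisiae BY4741 community; plasmids pH-mRuby2, pL-mWasabi, pU-eCFP, pM-TagRFP657) was grown 24 h in minimal SM medium with each Selleck FDA-approved drug at 10 µM in 384-well plates. Cells were fixed and imaged by high-content confocal microscopy. For each auxotrophic subpopulation (and the prototroph), a z-score gives the deviation from the DMSO vehicle-control population median.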

SMILES | z-score of subpopulation abundance
CCC(=O)c1c(O)cc(O)cc1O [Flopropione] | 1.06
Nc1nc(=O)[nH]cc1F [Flucytosine] | 8.85
CCCSc1ccc2[nH]c(NC(=O)OC)nc2c1 [Albendazole] | -0.61
Cn1c([N+](=O)[O-])cnc1COC(N)=O [Ronidazole] | -1.13
OC(c1cc(C(F)(F)F)nc2c(C(F)(F)F)cccc12)C1CCCCN1 (stereo not given) [Mefloquine HCl] | -0.36
COc1ccccc1OCC(O)CN1CCN(CC(=O)Nc2c(C)cccc2C)CC1 (stereo not given) [Ranolazine] | -0.09
CCCNC(C)C(=O)Nc1ccccc1C (stereo not given) [Prilocaine] | 0.57
CC1(C)S[C@@H]2[C@H](NC(=O)[C@H](N)c3ccccc3)C(=O)N2[C@H]1C(=O)O [Ampicillin sodium] | 0.1
CCC(C)n1ncn(-c2ccc(N3CCN(c4ccc(OCC5COC(Cn6cncn6)(c6ccc(Cl)cc6Cl)O5)cc4)CC3)cc2)c1=O (stereo not given) [Itraconazole] | 7.89
COC(=O)C1=C(C)NC(C)=C(C(=O)OC(C)C)C1c1cccc2nonc12 (stereo not given) [Isradipine] | 0.75
CN1CCN2c3ncccc3Cc3ccccc3C2C1 (stereo not given) [Mirtazapine] | 0.29
COCCOC(=O)C1=C(C)NC(C)=C(C(=O)OC/C=C/c2ccccc2)C1c1cccc([N+](=O)[O-])c1 (stereo not given) [Cilnidipine] | 0.24
CC(=O)OCC(CCn1cnc2cnc(N)nc21)COC(C)=O [Famciclovir] | -0.39
COc1nc2ccc(Br)cc2cc1[C@@H](c1ccccc1)[C@@](O)(CCN(C)C)c1cccc2ccccc12 [Bedaquiline fumarate] | 1.44
NS(=O)(=O)Cc1noc2ccccc12 [Zonisamide] | -0.35
O=c1[nH]c2ccccc2n1CCN1CCN(c2cccc(C(F)(F)F)c2)CC1 [Flibanserin] | -0.17
CN(Cc1cnc2nc(N)nc(N)c2n1)c1ccc(C(=O)N[C@@H](CCC(=O)O)C(=O)O)cc1 [Methotrexate disodium] | -1.36
CCCCc1oc2ccc(NS(C)(=O)=O)cc2c1C(=O)c1ccc(OCCCN(CCCC)CCCC)cc1 [Dronedarone HCl] | 0.78
CCc1nn(CCCN2CCN(c3cccc(Cl)c3)CC2)c(=O)n1CCOc1ccccc1 [Nefazodone hydrochloride] | 0.21
COc1cccc(-c2c(C)n(Cc3c(F)cccc3C(F)(F)F)c(=O)n(C[C@H](NCCCC(=O)O)c3ccccc3)c2=O)c1F [Elagolix Sodium] | 0.74

SMILES | z-score of subpopulation abundance
CN[C@H](CC(C)C)C(=O)N[C@H]1C(=O)N[C@@H](CC(N)=O)C(=O)N[C@H]2C(=O)N[C@H]3C(=O)N[C@H](C(=O)N[C@H](C(=O)O)c4cc(O)cc(O)c4-c4cc3ccc4O)[C@H](O)c3ccc(c(Cl)c3)Oc3cc2cc(c3O[C@@H]2O[C@H](CO)[C@@H](O)[C@H](O)[C@H]2O[C@H]2C[C@](C)(N)[C@H](O)[C@H](C)O2)Oc2ccc(cc2Cl)[C@H]1O [Vancomycin HCl] | 0.05
CC(C)[C@H](N)C(=O)OCCOCn1cnc2c(=O)nc(N)[nH]c21 [Valaciclovir HCl] | 0.53
Cc1ccnc(NS(=O)(=O)c2ccc(N)cc2)n1 [Sulfamerazine] | -0.3
CN(Cc1ccc(C(C)(C)C)cc1)Cc1cccc2ccccc12 [Butenafine HCl] | -0.86
OCCN(CCO)c1nc(N2CCCCC2)c2nc(N(CCO)CCO)nc(N3CCCCC3)c2n1 [Dipyridamole] | -7.22
CCC(C)(C)C(=O)O[C@H]1C[C@@H](C)C=C2C=C[C@H](C)[C@H](CC[C@@H]3C[C@@H](O)CC(=O)O3)[C@H]21 [Simvastatin] | 1.53
CCn1cc(C(=O)O)c(=O)c2cc(F)c(N3CCN(C)CC3)cc21 [Pefloxacin Mesylate Dihydrate] | 0.28
CCOC(=O)C1=C(C)NC(C)=C(C(=O)OC)C1c1cccc([N+](=O)[O-])c1 (stereo not given) [Nitrendipine] | 1.51
C[C@H](NCc1ccc(OCc2cccc(F)c2)cc1)C(N)=O [Safinamide Mesylate] | 0.27
CS(=O)(=O)c1ccc(C2=C(c3ccccc3)C(=O)OC2)cc1 [Rofecoxib] | 0.01
O=C(O)CCC(=O)Nc1ccc(S(=O)(=O)Nc2nccs2)cc1 [Succinylsulfathiazole] | -0.31
Cc1ccccc1C(OCCN(C)C)c1ccccc1 (stereo not given) [Orphenadrine Citrate] | 0.14
CO/N=C(\C(=O)N[C@@H]1C(=O)N2C(C(=O)OCOC(=O)C(C)(C)C)=C(/C=C\c3scnc3C)CS[C@H]12)c1csc(N)n1 [Cefditoren Pivoxil] | -0.64
O=C1OC(CN2CCOCC2)CN1/N=C/c1ccc([N+](=O)[O-])o1 (stereo not given) [Furaltadone HCl] | -0.63
Cc1ncc([N+](=O)[O-])n1CCO [Metronidazole] | -0.14
Clc1ccc(COC(Cn2ccnc2)c2ccc(Cl)cc2Cl)c(Cl)c1 (stereo not given) [Miconazole] | 22.4
C#CCN(C)Cc1ccccc1 [Pargyline hydrochloride] | -0.08
CCOC(=O)CCC(=O)O[C@H]1[C@H](O[C@@H]2[C@@H](C)[C@H](O[C@H]3C[C@@](C)(OC)[C@@H](O)[C@H](C)O3)[C@@H](C)C(=O)O[C@H](CC)[C@@](C)(O)[C@H](O)[C@@H](C)C(=O)[C@H](C)C[C@@]2(C)O)O[C@H](C)C[C@@H]1N(C)C [Erythromycin Ethylsuccinate] | 0.76
Cc1c[nH]c(=O)[nH]c1=O [Thymine] | 0.14
CN(C)CCN1C(=O)c2cccc3cc(N)cc(c23)C1=O [Amonafide] | -0.59

From the supplement of paper PMC8975748
